From PubChem BioAssay (NCATS)
Records with an inconclusive call do not appear. A call without a number means that no potency is given here. Unmarked numbers belong to inactive results. Active and inactive are the calls of the source. The call rests on the fitted dose curve; in most records, active means well fitted curve in the direction sought with a large enough effect; inconclusive means small, poorly fitted or top-dose-only effect, or another doubt; inactive means no such curve, though single readings can be large; an effect the other way counts as inactive or inconclusive.

Key:
[1] = qHTS of pediatric cancer cell lines to identify multiple opportunities for drug repurposing: Primary screen for MG 63 (6-TG R) cells (AID 1347105); further: nearly all actives have a fitted effect of over 50% in size; further: potency means the concentration at half of the fitted maximal effect
Outline: (§1)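 Cells seeded at 500-1,000 cells/well in growth media, rested 5 hours at 37 degrees C, 5% CO2, then dosed; MIPE compounds at 11-point (from 0.78 nM) and NPC at 8-point (from 0.59 nM) final concentrations. Viability by CellTiter-Glo luminescence after 48 hours.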

[2] = qHTS of pediatric cancer cell lines to identify multiple opportunities for drug repurposing: Primary screen for Rh30 cells (AID 1347107); further: nearly all actives have a fitted effect of over 75% in size; further: potency means the concentration at half of the fitted maximal effect; on activity change, negative = cytotoxic: series mostly up to about 46 µM
Outline: (§2)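 Viability after 48 h compound treatment at 37C, 500-1,000 cells/well, read as ATP luminescence with CellTiter-Glo. Primary screens used 11-point (MIPE, 0.78 nM-46 µM) or 8-point (NPC, 0.59 nM-46 µM) final concentrations; follow-up screens used 11-point dilutions.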

[3] = qHTS of pediatric cancer cell lines to identify multiple opportunities for drug repurposing: Primary screen for Rh41 cells (AID 1347108); further: nearly all actives have a fitted effect of over 70% in size; further: potency means the concentration at half of the fitted maximal effect;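 on activity change, negative = cytotoxic: series mostly up to about 46 µM; luminescence drop marks cytotoxic hits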
Outline: as §1

[4] = qHTS of pediatric cancer cell lines to identify multiple opportunities for drug repurposing: Confirmatory screen for NB1643 cells (AID 1347109); further: nearly all actives have a fitted effect of over 45% in size; further: potency means the concentration at half of the fitted maximal effect
Outline: as §2

[5] = qHTS of pediatric cancer cell lines to identify multiple opportunities for drug repurposing: Confirmatory screen for A673 cells (AID 1347110); further: nearly all actives have a fitted effect of over 65% in size; further: potency means the concentration at half of the fitted maximal effect
From the text: Drug repurposing or repositioning has been offered as a strategy for drug development in oncology programs. This approach has special potential for childhood cancers and other rare or orphan diseases, where the expected return on new drug development has been a disincentive to pharmaceuticals.
In this project we exploit the poly-pharmacology of drugs to discover new indications via phenotypic screening of a panel of 19 well-characterized cell lines derived from solid tumors seen in children and adolescents. The goal is to identify approved drugs with previously unrecognized anticancer properties that has the potential to reveal new mechanisms and biological processes involved in carcinogenesis or drug resistance. We employed a titration-based paradigm (quantitative high-throughput screening or qHTS), where all compounds were tested at multiple concentrations for their effect on cell viability. Concentration-response curves (CRCs) were derived directly from the primary screen, and both potency and efficacy values were used to identify compounds with robust bioactivity profiles. We screened the NIH Chemical Genomics Center (NCGC) Pharmaceutical Collection (NPC) and Mechanism Interrogation Plate (MIPE) small molecule collections of approved and investigational compounds against these cell lines; and measured metabolically active cells after 48 hours of compound treatment as a proxy for cell viability.
Assay Submitter: Nathalia J. Martinez, National Center for Advancing Translational Sciences, National Institutes of Health, Rockville, MD, USA; email: natalia.martinez@nih.gov.
[1] Shen, M et al. Quantitative high-throughput phenotypic screening of pediatric cancer cell lines identifies multiple opportunities for drug repurposing. Oncotarget 2017 Dec 19;9(4):4758-4772. PMID 29435139.
The cells were obtained from University of North Carolina (UNC), Pediatric Preclinical Testing Program (PPT), and Coriell Institute (CI).
qHTS cell viability assay:
Cells were assayed in growth media at a density of 500-1,000 cells/well. Five microliters of cells were dispensed into 1,536-well, white, solid-bottom, TC-treated plates (Greiner Bio One) using a multidrop dispenser and incubated at 37 degrees C, 5% CO2, under a humidified atmosphere for 5 hours. Twenty-three nanoliters of compounds and controls (neutral control DMSO or positive control bortezomib at final concentration of 2.3 uM) were subsequently transferred by Kalypsys pintool. For primary screens, the MIPE collection was tested at 11-point dilutions (final concentrations range from 0.78 nM to 46 µM) and the NPC collection at 8-point dilutions (final concentrations range from 0.59 nM to 46 µM). Compounds tested in follow-up screens were assayed at 11-point dilutions. Cells were incubated for 48 hours, followed by addition of 3 uL of CellTiter-Glo (Promega). After a 15min incubation at room temperature, samples were analyzed for luminescence intensity using a ViewLux High-throughput CCD imager equipped with clear filters.

[6] = qHTS of pediatric cancer cell lines to identify multiple opportunities for drug repurposing: Confirmatory screen for SK-N-MC cells (AID 1347111); conditions: SK-N-MC cell viability;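 further: potency means the concentration at half of the fitted maximal effect; cells exposed to compound for 48 h before the readout; nearly all actives have a fitted effect of over 70% in size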
Outline: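 SK-N-MC cells at 500-1,000 cells/well in growth media were pre-incubated 5 h, then exposed to compounds at 11-point dilutions for 48 h at 37 degrees C, 5% CO2. Viability was read as CellTiter-Glo luminescence.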

[7] = qHTS of pediatric cancer cell lines to identify multiple opportunities for drug repurposing: Confirmatory screen for BT-12 cells (AID 1347112); further: nearly all actives have a fitted effect of over 55% in size; further: potency means the concentration at half of the fitted maximal effect
Outline: as §2

[8] = qHTS of pediatric cancer cell lines to identify multiple opportunities for drug repurposing: Confirmatory screen for LAN-5 cells (AID 1347113); further: nearly all actives have a fitted effect of over 65% in size; further: potency means the concentration at half of the fitted maximal effect
Outline: as §2

[9] = qHTS of pediatric cancer cell lines to identify multiple opportunities for drug repurposing: Confirmatory screen for DAOY cells (AID 1347114); further: nearly all actives have a fitted effect of over 65% in size; further: potency means the concentration at half of the fitted maximal effect
Outline: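 Viability measured as metabolically active cells via CellTiter-Glo luminescence following 48 hours of compound exposure, 11-point dilutions in confirmatory testing. 500-1,000 cells/well plated 5 hours before dosing; controls were DMSO and 2.3 µM bortezomib.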

[10] = qHTS of pediatric cancer cell lines to identify multiple opportunities for drug repurposing: Primary screen for control Hh wild type fibroblast cells (AID 1347106);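 further: series mostly up to about 46 µM; a drop in luminescence marks cytotoxicity and a rise apparent proliferation; nearly all actives have a fitted effect of over 55% in size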
Outline: as §2

**Q.** What does the source list for C[n+]1cc2c3c(ccc2c2ccc4cc5c(cc4c21)OCO5)OCO3?
**A.** Potency [1]: 2.31 µM (active); Potency [2]: 2.59 µM (active); Potency [3]: 2.59 µM (active); Potency [4]: 1.02 µM (active); Potency [5]: 1.15 µM (active); Potency [6]: 1.29 µM (active); Potency [7]: 3.23 µM (active); Potency [8]: 0.811 µM (active); Potency [9]: 2.29 µM (active)

**Q.** With CN1C[C@H](C(=O)N[C@]2(C)O[C@@]3(O)[C@@H]4CCCN4C(=O)[C@H](Cc4ccccc4)N3C2=O)C[C@@H]2c3cccc4[nH]cc(c34)C[C@H]21 as the compound, how does the Potency [1] read?
**A.** inactive

**Q.** What about the outcome [10] of the same compound?
**A.** inactive

**Q.** What about the Potency [2] of the same compound?
**A.** inactive

**Q.** What about the Potency [3] of the same compound?
**A.** inactive

**Q.** What about the Potency [4] of the same compound?
**A.** inactive

**Q.** What about the Potency [5] of the same compound?
**A.** inactive

**Q.** And the Potency [7]?
**A.** inactive

**Q.** Which Potency [1] does the source give for C[C@]12C=CC(=O)C=C1CC[C@H]1[C@@H]3C[C@@H](O)[C@](O)(C(=O)CO)[C@@]3(C)C[C@H](O)[C@@]12F here?
**A.** inactive

**Q.** What about the outcome [10] of the same compound?
**A.** inactive

**Q.** And the Potency [2]?
**A.** inactive

**Q.** And the Potency [3]?
**A.** inactive

**Q.** And the Potency [4]?
**A.** 6.57 µM (active)

**Q.** What about the Potency [5] of the same compound?
**A.** 1.04 µM (active)

**Q.** And the Potency [6]?
**A.** 7.37 µM (active)

**Q.** What about the Potency [8] of the same compound?
**A.** 9.27 µM (active)

**Q.** And the Potency [9]?
**A.** inactive

**Q.** For CC1=NS(=O)(=O)c2cc(Cl)ccc2N1, which Potency [1] is on record?
**A.** inactive

**Q.** And the outcome [10]?
**A.** inactive

**Q.** What about the Potency [2] of the same compound?
**A.** inactive

**Q.** What about the Potency [3] of the same compound?
**A.** inactive

**Q.** Which outcome [10] does the source give for O=C1NCN(c2ccccc2)C12CCN(CCCC(c1ccc(F)cc1)c1ccc(F)cc1)CC2 here?
**A.** inactive

**Q.** Which results are given for Nc1nc(N)c2nc(-c3ccccc3)c(N)nc2n1?
**A.** Potency [1]: inactive; outcome [10]: inactive; Potency [3]: inactive; Potency [6]: 3.69 µM (active); Potency [8]: inactive

**Q.** Which results are given for C[C@]12CC[C@@H]3c4ccc(O)cc4C[C@@H](CCCCCCCCCS(=O)CCCC(F)(F)C(F)(F)F)[C@H]3[C@@H]1CC[C@@H]2O (some centres not stated)?
**A.** Potency [1]: inactive; outcome [10]: inactive; Potency [2]: inactive; Potency [3]: inactive; Potency [4]: inactive; Potency [5]: 11.7 µM (active); Potency [6]: 2.61 µM (active); Potency [7]: inactive; Potency [8]: inactive; Potency [9]: inactive

**Q.** For NCCCNCCSP(=O)(O)O, which activity change, negative = cytotoxic [1] is on record?
**A.** -7.37% [at 9.22 µM]

**Q.** What about the activity change, negative = cytotoxic [10] of the same compound?
**A.** 2.73% [at 9.22 µM]

**Q.** What about the activity change, negative = cytotoxic [2] of the same compound?
**A.** 17.5% [at 9.22 µM]

**Q.** What about the activity change, negative = cytotoxic [3] of the same compound?
**A.** 20.1% [at 9.22 µM]

**Q.** And the activity change, negative = cytotoxic [7]?
**A.** 1.94% [at 9.58 µM]

**Q.** For COc1cc2c(cc1OC)-c1cc(=Nc3c(C)cc(C)cc3C)n(C)c(=O)n1CC2, which outcome [10] is on record?
**A.** inactive

**Q.** What about the Potency [2] of the same compound?
**A.** inactive

**Q.** For CC(C)COCC(CN(Cc1ccccc1)c1ccccc1)N1CCCC1 (configuration not stated), which outcome [10] is on record?
**A.** inactive

**Q.** With COC(=O)[C@H]1[C@H]2C[C@@H]3c4[nH]c5cc(OC)ccc5c4CCN3C[C@H]2C[C@@H](OC(=O)c2cc(OC)c(OC)c(OC)c2)[C@@H]1OC as the compound, how does the outcome [10] read?
**A.** inactive

**Q.** And the Potency [2]?
**A.** inactive

**Q.** What does the source list for CC(=O)[C@]1(O)Cc2c(O)c3c(c(O)c2[C@@H](O[C@H]2C[C@H](N)[C@H](O)[C@H](C)O2)C1)C(=O)c1ccccc1C3=O?
**A.** Potency [1]: 2.11 µM (active); Potency [2]: inactive; Potency [3]: 0.841 µM (active)

**Q.** For CCCNC(C)C(=O)Nc1ccccc1C (configuration not stated), which Potency [1] is on record?
**A.** inactive

**Q.** And the outcome [10]?
**A.** inactive

**Q.** What about the Potency [2] of the same compound?
**A.** inactive

**Q.** What about the Potency [3] of the same compound?
**A.** inactive
